For 90 compounds, AC50 and activity, negative = inhibition results are on record in PubChem BioAssay AID1851 (National Center for Advancing Translational Sciences (NCATS), 2009).

Where “and” joins values, the source holds several entries; their conditions need not be identical. Equal entries are not always repeated. Screen size: about 16,000 compounds; about 5,700 (36%) were called active. About 24% were inconclusive and are not listed. Some of the results follow. A number with no mark means an inactive call. The call rests on the fitted dose curve; in most records, active means well fitted curve in the direction sought with a large enough effect; inconclusive means small, poorly fitted or top-dose-only effect, or effect the other way; inactive means no such curve, though single readings can be large or run the other way.

Broadly, the AC50 is the concentration giving half of the maximal activity seen.
On the % scale 0 is the no-effect control and ±100 the full control effect.

In this assay the target is Cytochrome P450 1A2 (Homo sapiens) (UniProt P05177). Nature of the assay: Cytochrome panel assay with activity outcomes. Particulars: recombinant CYP, pro-luciferin dealkylation, luminescence, p450-cyp1a2; series mostly up to 57.1 µM.
Cytochrome P450 1A2 (Homo sapiens), sequence (P05177 whole entry, looked up): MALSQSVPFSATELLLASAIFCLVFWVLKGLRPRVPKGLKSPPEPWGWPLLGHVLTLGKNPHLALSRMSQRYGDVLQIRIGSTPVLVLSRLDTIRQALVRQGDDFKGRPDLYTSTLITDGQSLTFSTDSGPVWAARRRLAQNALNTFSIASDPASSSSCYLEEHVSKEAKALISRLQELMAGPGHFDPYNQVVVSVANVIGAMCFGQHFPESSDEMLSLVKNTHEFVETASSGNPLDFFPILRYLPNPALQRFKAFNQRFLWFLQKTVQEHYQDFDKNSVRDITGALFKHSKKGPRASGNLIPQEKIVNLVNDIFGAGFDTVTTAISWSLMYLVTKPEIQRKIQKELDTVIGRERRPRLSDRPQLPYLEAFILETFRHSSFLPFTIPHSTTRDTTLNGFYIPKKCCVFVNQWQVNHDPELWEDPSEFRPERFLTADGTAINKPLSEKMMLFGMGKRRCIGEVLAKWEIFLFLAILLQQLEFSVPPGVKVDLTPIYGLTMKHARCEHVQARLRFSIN
With `CC(C)(C)NS(=O)(=O)c1ccc(NS(=O)(=O)c2ccc(F)cc2)cc1`, the AC50 entry was “inactive”.
On to `Cc1cccc(C(=O)NN(C)c2nc(-c3ccccc3)nnc2C(F)(F)F)c1`, for which the AC50 entry is “inactive”.
Take `CCOCCCN1C(=O)CN(C2CCCCC2)C(=O)C1c1ccc(OCC)c(OC)c1` (stereo not given): the AC50 entry was “inactive”.
Consider `c1ccc2c(c1)ncn2-c1ncnc2sc3c(c12)CCCC3`, for which the AC50 was 5620 nM (active).
On to `C/C(=N\Nc1nc(N)cc(Cl)n1)c1cccc([N+](=O)[O-])c1`, for which the AC50 is 11200 nM (active).
For the compound `Cc1sc(NC(=O)c2ccco2)c(C(c2cccnc2)N2CCCC2)c1C` (stereo not given), the AC50 was 14100 nM (active).
Take `CC(C(=O)NC1CCCC1)N(C(=O)c1snc(C(N)=O)c1N)c1ccc2c(c1)OCCO2` (stereo not given): the AC50 result was “inactive”.
Regarding `N#CC1(Nc2ccc(-c3ccc(NC4(C#N)CCCC4)cc3)cc2)CCCC1`, the AC50 was 3160 nM (active).
On to `OC[C@@H](O)CNc1ncnc2ccccc12`, for which the activity, negative = inhibition is -18.7% [at 11.4 µM].
Regarding `COc1ncc2nc(CCc3ccccc3)c(=O)n(C)c2n1`, the AC50 is 5010 nM (active).
On to `COC(=O)C1=C(C)NC2=C(C(=O)CCC2)C1c1cn(Cc2ccc(Cl)cc2Cl)nc1-c1ccccc1` (stereo not given), for which the AC50 result is “inactive”.
Turning to `CCc1cc2c(=O)c(-c3nc4ccccc4n3C)c(C)oc2c(CN(CC)CC)c1O`, the AC50 entry was “inactive”.
The same measure, in the same setting: for `CC(NC(=O)Cc1ccc(F)cc1)c1ccccc1` (stereo not given) the value was “inactive”; for `COc1cc(CNC2CCCC2)cc(Cl)c1OCc1ccccc1Cl`, 708 nM (active).
With `CC(C)=CCC/C(C)=C/CO/N=C1/C[C@@H](O)[C@@H](O)[C@@H]2[C@@H]3C(=O)N(C4CCCCC4)C(=O)[C@H]3CC[C@H]12`, the activity, negative = inhibition is -2.85% [at 11.4 µM].
The same measure, in the same setting: for `NC(N)=NC(N)=Nc1ccc(S(=O)(=O)O)cc1` the value was -8.09% [at 11.4 µM].
As to `Clc1ccccc1C(Nc1cnccn1)Nc1cnccn1`, the activity, negative = inhibition is -18% [at 2.29 µM].
On to `CO[C@@H]1COC(=O)[C@H](CCSC)NC(=O)C/C=C\[C@@H](C)COC(=O)[C@@H]2CCCN2C(=O)C/C=C\[C@H]1C`, for which the activity, negative = inhibition was 7.24% [at 11.4 µM].
With `S=C(S)NCCN1CCNCC1`, the activity, negative = inhibition is -7.09% [at 11.4 µM].
Consider `COc1cccc(CNC(=O)C2CCN(S(=O)(=O)N3CCCCC3)CC2)c1`, for which the AC50 entry is “inactive”.
The same measure, in the same setting: to `Cc1c(Cl)cccc1NC(=O)CN1CCC(C(O)(c2ccccc2)c2ccccc2)CC1` belongs “inactive”; to `N#C/C(=C\c1ccc(O)c(O)c1)C(=O)NCCc1ccccc1`, 10000 nM (active); to `CS(=O)(=O)Nc1cccc(-c2nccc(Nc3ccc(F)cc3)n2)c1`, 126 nM (active).
Still for that read-out and setting: for `Cc1ccc(/C=N/n2c(-c3cccs3)n[nH]c2=S)cc1` the value was 282 nM (active); for `OC[C@@H]1O[C@@H](n2cnc3c(NC4CCCC4)ncnc32)[C@@H](O)[C@H]1O`, “inactive”.
With `Cn1c(=O)c(-c2cccc(Cl)c2)nc2cncnc21`, the AC50 was 501 nM (active).
As to `O=C(CCN1C(=O)c2cccc3cccc(c23)C1=O)N1CCN(Cc2ccc3c(c2)OCO3)CC1`, the AC50 entry was “inactive”.
Same read-out and setting: to `Clc1ccccc1-c1nc(-n2ccnc2)c2ccccc2n1` belongs 158 nM (active); to `CCC(Sc1nc2cc3c(cc2c(=O)n1Cc1ccco1)OCO3)C(=O)Nc1ccccc1OC` (stereo not given), “inactive”; to `CCC(=O)[C@@]1(C)[C@H](C)C[C@@H]2[C@@H]3CCC4=CC(=O)C=C[C@@]4(C)[C@H]3[C@H](O)C[C@]21C`, “inactive”.
On the same count and under the same terms, for `COC(=O)NCC(c1cccnc1)N1CCN(c2ccccc2OC)CC1` (stereo not given) the value was “inactive”; for `CCOc1nc(N2CCCCC2)nc(-n2cc(-c3ccccc3)nn2)n1`, 2510 nM (active).
For the compound `c1ccc(NN(Cc2cnccn2)c2ccccc2)cc1`, the AC50 was 2000 nM (active).
In the case of `Cc1ccc2c(c1)N(CC(=O)NC1CCC(C)CC1)C(=O)CO2` (stereo not given), the AC50 result is “inactive”.
Consider `CCOC(=O)N/N=C/c1ccccc1F`, for which the AC50 was 6310 nM (active).
For `NS(=O)(=O)c1ccc(N=Nc2cc3ccccc3c(C(=O)O)c2O)cc1`, the concentration at half-maximal activity (AC50) was 1000 nM (active).
For the compound `NC(=O)c1csc(-c2ccc(CO)o2)n1`, the activity, negative = inhibition is -13.1% [at 11.4 µM].
Regarding `Cc1cc(C)c(C(N)=O)c(NC(=O)Nc2ccccc2)n1`, the AC50 is 3160 nM (active).
Same read-out and setting: for `COC(=O)C1=C(N)Oc2cc(C)n(CC3CCCO3)c(=O)c2C1c1ccccc1OC` (stereo not given) the value was “inactive”.
Turning to `CN[C@]1(C)[C@@H]2CC[C@@H](C2)C1(C)C`, the AC50 result was “inactive”.
Consider `c1cncc(CNc2ncncc2-c2ccc3c(c2)OCO3)c1`, for which the AC50 was 398 nM (active).
Turning to `Cc1ccc2nc(N/N=C\c3cccc(C)n3)cc(C)c2c1`, the AC50 was 631 nM (active).
Still for that read-out and setting: for `Cc1c(Cl)cnc(NC(=O)COC(=O)CCS(=O)(=O)c2ccccc2)c1Cl` the value was 11200 nM (active).
For the compound `O=C(Cc1ccccc1)NCCSCc1ccc(Cl)cc1`, the AC50 was 7080 nM (active).
With `Cc1noc(C)c1-c1nc(NCCN2CCOCC2)c2ccccc2n1`, the AC50 was 2510 nM (active).
Turning to `NC(=O)c1cc[n+](CC2=C(C(=O)[O-])N3C(=O)[C@@H](NC(=O)Cc4cccs4)[C@@H]3SC2)cc1`, the AC50 result is “inactive”.
`C[C@@H]1/C=C\CC(=O)OC[C@H]2O[C@@H](C=C[C@@H]2O)[C@H](C)/C=C\CC(=O)OC[C@H]2O[C@H]1C=C[C@@H]2O`: the activity, negative = inhibition was 7.11% [at 11.4 µM].
For the compound `Clc1ccccc1C(Nc1ncccn1)Nc1ncccn1`, the activity, negative = inhibition was -16.9% [at 11.4 µM].
As to `CCOC(=O)C(CC)(CC)C(=O)/C=C/c1ccc(Br)cc1`, the concentration at half-maximal activity (AC50) was 2510 nM (active).
Turning to `COc1ccc2[nH]cc(CCNc3cc(-c4ccccc4C)ncn3)c2c1`, the AC50 was 1000 nM (active).
Take `COc1cccc(-c2[nH]nc3c2C(c2ccc(C)o2)C(C#N)=C(N)O3)c1` (stereo not given): the AC50 was 1580 nM (active).
For the compound `CN(Cc1ccco1)c1ncncc1-c1ccccc1Cl`, the AC50 is 25100 nM (active).
Consider `COc1ccc(O[C@H]2C=C[C@@H](c3ccccc3)O[C@@H]2CO/N=C(\C)CCN2CCc3nc(-c4ccccc4)c(-c4ccccc4)cc3C2)cc1`, for which the activity, negative = inhibition was -6.98% [at 11.4 µM].
Regarding `N[C@H](C(=O)O)[C@@H]1C[C@@H]1C(=O)O`, the AC50 result was “inactive”.
On to `N#Cc1cc(-c2ccc(Cl)cc2)cnc1Sc1ccc(F)cc1`, for which the AC50 is 112 nM (active).
On to `Cc1cc2c(nc1C)CCCN2C[C@H](O)CN1CCCc2nc(-c3ccc(Br)cc3)ccc21`, for which the activity, negative = inhibition was 3.9% [at 11.4 µM] and 2.86% [at 11.4 µM].
On to `CC(C)(C)c1cc(C(=O)O)c(CN2CCCCC2)o1`, for which the AC50 entry is “inactive”.
As for `COC(=O)[C@H](N)Cc1ccc(Cl)cc1`, the AC50 is 3160 nM (active).
Still for that read-out and setting: to `CCN(CC)S(=O)(=O)N1CCC(C(=O)NCc2ccc(C)cc2)CC1` belongs “inactive”.
As for `CC(CC(=O)O)CC(=O)Nc1ccc(S(N)(=O)=O)cc1` (stereo not given), the AC50 entry was “inactive”.
On the same count and under the same terms, for `COCCCN=CC1=C(O)CC(C)(C)CC1=O` the value was “inactive”; for `CN(Cc1ccco1)c1ncncc1-c1ccoc1`, 15800 nM (active).
In the case of `CC(C)[C@H](NC(=O)OC(C)(C)C)[C@@H](O)CC(=O)C(C)(C)C`, the activity, negative = inhibition is 0.674% [at 11.4 µM].
With `CN(c1ccccc1)c1ccc(/C=c2\s/c(=C(/C#N)C(=O)C(C)(C)C)n(Cc3ccco3)c2=O)cc1`, the AC50 result is “inactive”.
For `CC1Cc2ccccc2N1C(=O)Cn1c(=O)cc(O)c2ccccc21` (stereo not given), the AC50 is 14100 nM (active).
Consider `COc1ccc(C(=O)N2CCC3(CC2)CN(C(=O)NC(C)C)C3)cc1`, for which the AC50 entry was “inactive”.
Consider `CCN1C(=O)[C@H]2[C@H]3[C@H](O)[C@H](O)C/C(=N/OC[C@@H](C)[C@H](OCc4ccccc4)C(C)C)[C@@H]3CC[C@@H]2C1=O`, for which the activity, negative = inhibition was -11.8% [at 11.4 µM].
Regarding `Nc1nc(Cl)nc2c1ncn2[C@@H]1O[C@@H](COP(=O)(O)OP(=O)(O)OP(=O)(O)O)[C@@H](O)[C@H]1O`, the AC50 entry is “inactive”.
Take `CC(C)(C)C(=O)N(CCN(C(=O)C(C)(C)C)c1ccccc1)c1ccccc1`: the AC50 entry is “inactive”.
For the compound `Nc1cc(Cl)nc(N/N=C/c2ccccc2[N+](=O)[O-])n1`, the AC50 is 2000 nM (active).
For the compound `Cc1nc2cnc(Nc3ccccc3)nc2n(C2CC2)c1=O`, the AC50 was 1000 nM (active).
With `CC(C)OC(=O)C(CC(=O)O)N1CCOCC1` (stereo not given), the AC50 entry is “inactive”.
For the compound `COc1ccc(C(=O)N2CCCCC2)cc1S(=O)(=O)Nc1ccccc1`, the AC50 entry was “inactive”.
As for `CN(CC(=O)O/N=C(\N)c1ccccn1)S(=O)(=O)c1ccccc1`, the AC50 result is “inactive”.
`C=CCNc1oc(/C=C/c2ccccc2)nc1C#N`: the AC50 was 3550 nM (active).
For `O=C1CC(c2ccc3c(c2)OCO3)CN1` (stereo not given), the AC50 is 12600 nM (active).
With `O=C(c1c(O)c2ccc(Cl)cc2[nH]c1=O)C1CC1`, the AC50 is 79.4 nM (active).
`CCOc1cc(/C=N/NC(=O)COc2cccc(C)c2)ccc1OC(=O)c1cccs1`: the AC50 was 11200 nM (active).
`CCC(C)NC(=O)C1CCCN(C(=O)NC2CCCCC2)C1` (stereo not given): the AC50 entry is “inactive”.
`CC1CCCCN1c1nc(-c2ccncc2)nc2ccccc12` (stereo not given): the AC50 was 355 nM (active).
The same measure, in the same setting: for `COc1ccc(-n2cccc2C=O)cc1OC` the value was 14100 nM (active); for `Cc1ccc(N(C(=O)C(F)(F)F)C(C(=O)NC2CCCCC2)c2cccs2)cc1C` (stereo not given), “inactive”.
On the same count and under the same terms, to `Cc1sc(NC(=O)C2CCCCC2C(=O)O)c(C(N)=O)c1C` (stereo not given) belongs “inactive”.
The same measure, in the same setting: for `Nc1ccc(CCNc2ncnc3c2ncn3[C@@H]2O[C@@H](CO)[C@H](O)[C@@H]2O)cc1` the value was “inactive”; for `CCCCc1n[nH]c2c1/C(=N/O)CC(c1ccccc1)C2` (stereo not given), 398 nM (active); for `COCC(=O)N1CCC[C@@]2(CCN(Cc3ccccc3)C2)C1`, “inactive”.
For `CN[C@H]1[C@@H](O[C@@H]2[C@H](O[C@@H]3[C@@H](O)[C@@H](O)[C@@H](N=C(N)N)[C@@H](O)[C@@H]3N=C(N)N)O[C@H](C)[C@@]2(O)C=O)O[C@@H](CO)[C@@H](O)[C@H]1O`, the AC50 result was “inactive”.
For the compound `CS(=O)(=O)Nc1cccc(-c2ccc3ncnc(N4CCNCC4)c3c2)c1`, the AC50 is 12600 nM (active).
For the compound `COc1cccc(N2CCN(C(=O)Nc3ccc4c(c3)NC(=O)CO4)CC2)c1`, the AC50 result is “inactive”.
Consider `CC(=O)OC[C@@H]1O[C@H](C/C=N\OCC[C@H]2C=C[C@H](OC(C)=O)[C@@H](COC(C)=O)O2)C=C[C@@H]1OC(C)=O`, for which the activity, negative = inhibition is -12.9% [at 11.4 µM].
